This is a sample that favours compounds with a hit; in the whole collection about 2.8% have one here.
SMARCA2 activ – SMARCA2 function activation, primary screen; MG213 cells, MMTV-luciferase reporter, dexamethasone, overnight; activation, % at 9.1 µM; 370,000 tested, 1% active; AID 652017; in the data active = activation above about 7.8%;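 also: 0% = vehicle wells and 100% = reference activator wells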
proKLK7 act – activates the human kallikrein-7 zymogen; P49862; purified proKLK7, EDANS-DABCYL substrate fluorescence; 100% is mature enzyme control, 0% vehicle; activation, % at 7 µM; 370,000 tested, 0.9% active;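 active = activation above the mean of all tested compounds plus 3 SD, computed per campaign excluding outliers beyond control limits, cut at about 13% in these data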
Target sequence (P49862 whole entry, looked up): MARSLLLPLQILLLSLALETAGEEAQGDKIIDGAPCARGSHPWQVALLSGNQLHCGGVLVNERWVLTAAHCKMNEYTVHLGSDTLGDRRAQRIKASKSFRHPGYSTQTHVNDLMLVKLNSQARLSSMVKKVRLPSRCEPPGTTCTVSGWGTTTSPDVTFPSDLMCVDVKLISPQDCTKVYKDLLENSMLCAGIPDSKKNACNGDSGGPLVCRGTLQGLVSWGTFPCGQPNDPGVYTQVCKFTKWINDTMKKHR
bovine MsrA act – bovine methionine sulfoxide reductase A activation; 360,000 tested, 0.3% active; AID 602163; purified bovine MsrA, absorbance read-out; activation, % at 10.6 µM; in the data active = activation above about 7.5%;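 also: 0% = vehicle and 100% = reference activator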
MsrA inhibitor – inhibitors of bovine MsrA. purified bovine MsrA, absorbance read-out. inhibition, % at 15.5 µM. 360,000 tested, 0.75% active. AID 651718;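 also: 0% = vehicle wells with enzyme and 100% = reference inhibitor wells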
MsrA conf – confirmation of bovine MsrA inhibitors | shares compounds with MsrA inhibitor | purified bovine MsrA, absorbance read-out | inhibition, % at 15.5 µM | 2,300 tested, 41% active | AID 651822;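 also: coupled to thioredoxin reductase with NADPH and selenocystamine and DMSO as substrate; 0% = vehicle only and 100% = full effect of reference inhibitor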
The depositor's hits bear a star; / = no result given. Rule as the data show it, unless noted: active = inhibition above about 4.5%; inactive = the rest.

SMILES | SMARCA2 activ | proKLK7 act | bovine MsrA act | MsrA inhibitor | MsrA conf
COc1ccc(S(=O)(=O)Nc2cccc(S(=O)(=O)N(C)C)c2)cc1[N+](=O)[O-] | -5 | 0 | -1 | 1 | /
O=C(COC(=O)C1=NN(c2ccccc2)C(=O)CC1)Nc1ccc([N+](=O)[O-])cc1C(F)(F)F | -2 | 0 | -2 | 12* | 11*
COc1cc2c(cc1NC(=O)CSc1nnc(-c3cccc(Cl)c3)n1-c1ccccc1)oc1ccccc12 | -3 | -1 | / | / | /
COCCCNC(=S)N(CCCO)Cc1cc2cc3c(cc2[nH]c1=O)OCCO3 | -3 | 1 | -2 | 5.0* | 2
CC1(C)CC(=O)c2sc(NS(=O)(=O)c3ccc(F)cc3)nc2C1 | -4 | 0 | -9 | 5.3* | 3
O=C(C1CCN(c2ncnc3c2sc2cccc(F)c23)CC1)N1CCCCC1 | -4 | 0 | / | / | /
Nc1ncnc2c1ncn2[C@@H]1O[C@H](CNCc2ccc(OCC(=O)Nc3ccccn3)cc2)[C@@H](O)[C@H]1O | -5 | 0 | -1 | 0 | /
CN(CC(=O)Nc1ccc(Cl)c(C(F)(F)F)c1)C(=O)/C=C/c1cccs1 | -4 | 0 | -1 | 1 | /
Cc1cc2ccccn2c1C(=O)Nc1ccccc1 | 5 | 1 | -5 | 5.1* | 2
Cc1ccccc1NS(=O)(=O)c1ccc2c3c(cccc13)C(=O)N2C | 2 | 3 | -5 | 2 | /
Cn1nnnc1Sc1ncnc2scc(-c3cc4ccccc4o3)c12 | -8 | 0 | -3 | 1 | /
O=[N+]([O-])c1ccc(Oc2cccc3cccnc23)c([N+](=O)[O-])c1 | -3 | 0 | -11 | 7.3* | 4
Oc1ccc(/C=N/Nc2ccc(C(F)(F)F)cn2)cc1 | -2 | 1 | 1 | 5.5* | 3
CCOC(=O)N1CCC(Nc2c(-c3ccc(C)cc3)c(=O)c2=O)CC1 | 0 | 0 | -4 | 4.9* | 3
CC(=O)c1cc(-c2ccc(Cl)c(Cl)c2)c(=O)n2c1CCC2 | -1 | 0 | / | / | /
Cn1cc(C(=O)N/N=C/c2cccs2)c2ccccc21 | 3 | 1 | -5 | 5.2* | 5.2*
COC(=O)c1ccccc1NC(=S)NC(=O)C1CC1 | 1 | 0 | -2 | 12* | 11*
CC1(C)Cc2c(sc(/N=C/N3CCCC3)c2C#N)C(C)(C)N1 | -4 | -1 | 0 | 5.1* | 3
O=C(Nc1ccc2c(c1)OCO2)c1ccc2c(c1)OCO2 | 5 | -1 | -1 | 0 | /
Cc1ccccc1C(=O)N[C@H](C(=O)N1CCC[C@H]1C(=O)NCCc1ccccc1Cl)c1ccccc1 | -2 | 1 | / | 0 | /
Cc1cc(=O)[nH]c2c(C)cc(S(=O)(=O)Nc3ccc(O)cc3)cc12 | -3 | 0 | -2 | 9.2* | 4.7*
COCCNC(=S)N/N=C(\C)c1cc2ccccc2o1 | -3 | 0 | -2 | 8.2* | 5.2*
COc1cccc(N=c2oc3ccccc3cc2-c2nc3ccccc3[nH]2)c1 | 5 | -18 | -3 | 5.2* | 1
O=C(C1CC(=O)N(c2ccc3c(c2)OCCO3)C1)N1CCN(c2ccccc2O)CC1 (configuration not stated) | 0 | 1 | -7 | 0 | /
N#Cc1ccc(S(=O)(=O)NC(=O)[C@H]2O[C@@H](n3ccc(=O)[nH]c3=O)[C@H](O)[C@@H]2O)cc1 | -5 | 0 | / | 1 | /
SMILES | SMARCA2 activ | proKLK7 act | bovine MsrA act | MsrA inhibitor | MsrA conf
O=c1c2ccccc2[nH]c2ccc(F)cc12 | -1 | -6 | -4 | -1 | /
COc1ccc(/C=C/C(=O)c2c(O)ccc3c(C)cc(=O)oc23)cc1 | 1 | 0 | -5 | 5.4* | 5.1*
N#Cc1cn(-c2ccccc2)nc1-c1ccco1 | 2 | 0 | -6 | 5.2* | 4
COCc1cc(C)nc(OCC(=O)N/N=C/c2ccc(C)o2)c1C#N | -2 | 0 | -5 | 6.7* | 2
COc1ccc(Nc2cc3n(c(=O)n2)CCc2cc(OC)c(OC)cc2-3)cc1 | 7 | 5 | 1 | 5.5* | 4
Cc1ccccc1CN1[C@@H](C)[C@H](c2ccccc2)Oc2cccc(N3CCCC(C)C3)c2S1(=O)=O (some centres not stated) | -5 | 0 | / | -1 | /
COc1ccc(C2=NS(=O)(=O)N(C)C(C(=O)NCc3ccccn3)=C2)cc1 | -4 | -1 | -1 | 4.7* | 3
CC1(c2nnnn2Cc2ccccc2)CCC(=O)N1Cc1cccs1 (configuration not stated) | 3 | 0 | -2 | 0 | /
COc1ccc(O)c(/C=N/NS(=O)(=O)c2ccc(C)cc2)c1 | 3 | 0 | -3 | 1 | /
CCN(CC)C(=O)COc1cc(C)c(Cl)c(C)c1 | -4 | 0 | -1 | 37* | 1

Assay outcomes from PubChem BioAssay.
